Bioassay records (PubChem)
Pf Dd2 growth = qHTS Primary assay for Inhibitors of Plasmodium falciparum Dd2 growth in vitro; P. falciparum Dd2 growth, SYBR Green, 72 h; Potency, µM (doses to about 28.9 µM), most hits filed as inhibitors; 120,000 compounds, 4.3% hits; AID 1347417, 2020; active = well fitted inhibition curve with a large enough effect; also: nearly all actives have a fitted effect of over 65% in size
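Readout: SYBR Green fluorescence, 485 nm excitation, 535 nm emission, after ~16 h lysis at 37C. Before that, Dd2-infected red cells (2.5% hematocrit) grew 72 h with compound, 29 uM top final concentration.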
Each line names hits and unclear results; the compound was inactive in the other large screens. Shown is part of a subset that was picked to be rich in hits.

CCCN(CC1CCOC1)C(=O)Nc1ccc(C(F)(F)F)cc1 (stereo unspecified)	none
CNc1nccc(N2CCC(CC(=O)O)CC2)n1	none
Cc1ccc(-c2nc3cccnc3s2)cc1NC(=O)C(C)C	none
CCCNC(=O)N1CCC(O)(c2csc(CN3CC[C@@H](O)C3)n2)CC1	none
CN(C)c1ccc(NC(=O)CCn2ccn3nc4c(c3c2=O)CCCC4)cc1	Pf Dd2 growth 3.98µM
CN1CCN(CC(N)C2CCCCC2)CC1 (stereo unspecified)	none
CCOc1ccccc1C(=O)NCC(c1cccs1)S(=O)(=O)c1ccc(F)c(C)c1 (stereo unspecified)	none
CC(C)CNC(=O)N1C[C@@H]2CCCN3CCC[C@@H]([C@H]23)[C@H]1CCCC(=O)NCC1CC1	none
CCOc1ccc(CNC(=O)Cn2nc(N3CCN(c4ccccc4)CC3)ccc2=O)cc1	none
COc1ccccc1C(=O)N1CCC2(CC1)CC(=O)c1ccc(Cl)cc1O2	none
Cc1ccc(-c2nc(-c3nnn4c3COC(c3ccc(Cl)cc3)C4)no2)cc1F (stereo unspecified)	none
CC[C@H]1CN(C(=O)Nc2cccc(C(F)(F)F)c2)CC[C@H]1CC(=O)NCc1ccc(OC)cc1	none
O=C1CC(c2ccccc2)N(Cc2cn[nH]c2-c2cccs2)CCCCCN1 (stereo unspecified)	none
Cc1nc(C)c(C(=O)N2CCCC2c2nc(CCOCC3CC3)no2)s1 (stereo unspecified)	none
CCN1c2cc(C(=O)Nc3cccc(OC(F)(F)F)c3)ccc2C(=O)N2CCCCC21 (stereo unspecified)	Pf Dd2 growth 4.5µM
CS(=O)(=O)N1CC[C@@H]2C(=O)NCCCCCCN(Cc3ccncc3)[C@@H]2C1	none
COc1ccc(-c2cc(N3CCC(NC(=O)c4cccc(C#N)c4)CC3)n[nH]2)cc1	none
NCC(=O)N1CCC2(CC1)CN(C(=O)c1ccc(Cl)cc1)CCO2	none
CCOC(=O)c1ccc(NC(=O)CSc2nnc3c4ccccc4n(CC)c3n2)cc1	none
Cc1ccn2c(Nc3ccc(C(C)C)cc3)c(-c3cccs3)nc2c1	Pf Dd2 growth 11µM
OC1(CN2CCCCC2)CCN(Cc2cccc(F)c2F)C1 (stereo unspecified)	none
COc1cc(C2CC(=O)Nc3cc4c(cc32)OCCO4)cc(Br)c1OC (stereo unspecified)	Pf Dd2 growth 1µM
c1ccc(OCCn2c(COc3ccccc3)nc3ccccc32)cc1	none
COc1ccc(-c2oc3ncn4nc(COc5c(C)cccc5C)nc4c3c2-c2ccc(OC)cc2)cc1	Pf Dd2 growth 11µM
Cc1cccc2c1N(Cc1ccccc1OCCC(C)C)C(=O)C2=O	Pf Dd2 growth 10µM
Cc1ccc2oc(=O)c3cnn(CC(=O)N4CCN(c5cccc(C(F)(F)F)c5)CC4)c3c2c1	none
O=C(C1CCCC1)N1CC2(CCN(Cc3cccnc3)C2)Cc2ccccc21 (stereo unspecified)	Pf Dd2 growth 6.3µM
COc1ccccc1CCC(=O)N1CCCC(Nc2ccc(F)cc2)C1 (stereo unspecified)	none
COc1ccc(NC(=O)CCNS(=O)(=O)c2cccc3nsnc23)cc1	none
COc1ccc(CNC(=O)[C@H]2O[C@H](CCN3CCCC3)CC[C@@H]2O)cc1	none
CCc1c(C)sc2c1CCN(Cc1ccccc1)C2c1ccccc1 (stereo unspecified)	Pf Dd2 growth 4.5µM
O=C1NC2(CCN(Cc3ccc(F)cc3)CC2)COc2ccccc21	Pf Dd2 growth 3.16µM
CCC1c2nccn2CCCN1C(=O)COC (stereo unspecified)	none
CCc1ccccc1S(=O)(=O)Nc1cccn2nc(C(C)C)nc12	Pf Dd2 growth 8.9µM
Cc1ccc2c(CN3CCN(Cc4ccccc4Cl)CC3)cc(=O)oc2c1	none
O=C1CCN(C(=O)c2ccccc2)CCCC(C(=O)NCC2CC2)CCN1 (stereo unspecified)	none
O=C(Cn1nc2n(c1=O)CCCCC2)NCCC1=CCCCC1	none
CCC(C(=O)NC1CCCCC1)n1c(SCc2cccc(C)c2)nc2ccncc21 (stereo unspecified)	none
O=C(CCS(=O)(=O)c1cc(Br)cc2c1N(C(=O)C1CC1)CC2)N1CCN(c2ccc(F)cc2)CC1	Pf Dd2 growth 7.94µM
Cc1ccccc1NC(=O)N1CCC(CCNC(=O)C2(c3ccccc3)CC2)CC1	none
COCC(=O)Nc1nc2c(s1)C[C@@H]1[C@](C)(CO)[C@H](O)CC[C@@]1(C)[C@@H]2CC(=O)NC(C)C	none
COC(=O)CCC(=O)N[C@H]1CO[C@H]2[C@@H]1OC[C@H]2OCc1ccccc1	none
CCOC(=O)c1[nH]c2c(c1Cc1ccccc1C)C(=O)CC(c1cc(OC)ccc1OC)C2 (stereo unspecified)	Pf Dd2 growth 5µM
CCNC(=O)c1cccnc1OC1CCN(C(=O)c2cc(F)ccc2F)C1 (stereo unspecified)	none
O=C(c1ccc(Cl)cc1)N1CCC2(C1)C(=O)Nc1ccccc12 (stereo unspecified)	none
O=C(CN1CCCC1=O)N1CCC(C2CCNC2)CC1 (stereo unspecified)	none
O=C1c2ccccc2-c2onc3c(Br)cc(NC4CCCCC4)c1c23	none
COCc1nc(C2CCCN(C(=O)c3ccoc3)C2)no1 (stereo unspecified)	none
Cc1noc(C)c1CC(=O)N1CC(=O)N(C2CCCCC2)CC(OCc2ccccc2)C1 (stereo unspecified)	none
O=C([C@@H]1C[C@H](Oc2ccccc2)CN1C(=O)c1ccccn1)N1CCOCC1	none
